In PubChem BioAssay (NCATS):
Inconclusive results are not listed. Active and inactive are the calls of the source. Unless noted, the call rests on the fitted dose curve; in most records, active means well fitted curve in the direction sought with a large enough effect; inconclusive means small, poorly fitted or top-dose-only effect, or another doubt; inactive means no such curve, though single readings can be large; an effect the other way counts as inactive or inconclusive.

What was measured:
[1] = Cell Viability - LYMP2-001 (AID 921); further: series mostly up to about 92 µM; nearly all actives have a fitted effect of over 70% in size
Method in brief: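 Human lymphoblastoid LYMP2-001 cells, 2500 per well, in complete medium, treated 24 h at 37 C. Viability from cellular ATP by CellTiter-Glo luminescence; AC50 from Hill-equation fits of qHTS concentration-response.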

[2] = MultiTox-Fluor Cytotoxicity Assay - LYMP1-001 - Dead Cells (AID 946)
Method in brief: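 AC50 from Hill fit of concentration-response; data normalized to DMSO (basal) and 15 uM tetraoctylammonium bromide (100%). LYMP1-001 lymphoblastoid cells, 2500/well, 16 hr compound at 37 C; dead-cell protease fluorescence, Ex/Em 485/520.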

[3] = MultiTox-Fluor Cytotoxicity Assay - LYMP1-001 - Live Cells (AID 947)
[4] = Cell Viability - LYMP1-002 - Assay at 16 hr (AID 948)
Method in brief: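 LYMP1-002 human lymphoblastoid cells, 2500/well, were treated with compounds for 16 hr at 37 C in complete medium. Viability was read as intracellular ATP by CellTiter-Glo luminescence, and AC50 was derived from a Hill fit to concentration-response data.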

[5] = MultiTox-Fluor Cytotoxicity Assay - LYMP1-002 - Live Cells (AID 955);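 further: cells exposed to compound for 16 hours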
Method in brief: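 In this qHTS viability format, lymphoblastoid cells (LYMP1-002, human) received compound for 16 hr at 37 C. Fluorogenic GF-AFC cleavage by viable cells was detected at 405/510 nm after 1 h at room temperature.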

[6] = Cell Viability - LYMP1-003 - Assay at 24 hr (AID 963)
Method in brief: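 The lymphoblastoid line was treated with titrated compounds for 24 hours, and viable cell number estimated from luciferase-based ATP luminescence.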

[7] = Cell Viability - LYMP1-003 - Assay at 40 hr (AID 964); further: series mostly up to about 92 µM; nearly all actives have a fitted effect of over 60% in size
Method in brief: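 Acute toxicity is scored as a concentration-dependent loss of intracellular ATP in LYMP1-003 cells (2500/well, complete medium) after 40 hr at 37 C, measured by CellTiter-Glo luminescence; AC50 values derive from standard Hill modelling.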

[8] = Cell Viability - LYMP2-003 (AID 965);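 further: cells exposed to compounds for 24 h before reading; nearly all actives have a fitted effect of over 50% in size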
Method in brief: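 Human lymphoblastoid LYMP2-003 cells, 2500/well, exposed to compounds for 24 h at 37 C in complete medium. Viability read as intracellular ATP by CellTiter-Glo luminescence; AC50 from Hill-equation fits of qHTS concentration-response data.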

[9] = Cell Viability - LYMP2-004 (AID 966); further: nearly all actives have a fitted effect of over 65% in size
Method in brief: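 Viable-cell number estimated from ATP luminescence (CellTiter-Glo) in 2500 human lymphoblastoid cells/well after 24 hr at 37 C with compound. AC50 fitted to the standard Hill equation.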

[10] = Cell Viability - LYMP2-005 (AID 967); further: series mostly up to about 92 µM
Method in brief: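 Human lymphoblastoid LYMP2-005 cells, 2,500 per well in complete medium, rested 5 h at 37C then compound-treated 24 h at 37C. Intracellular ATP read by CellTiter-Glo luminescence after 30 min at room temperature; AC50 from Hill-equation fits of concentration-response data.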

[11] = Cell Viability - LYMP2-009 (AID 968); further: series mostly up to about 92 µM; nearly all actives have a fitted effect of over 55% in size
[12] = qHTS Assay for Identification of Small Molecule Agonists for Thrombopoietin (TPO) Signaling Pathway (AID 917); further: potency means the concentration at half of the fitted maximal effect
Method in brief: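 Stimulation at the TPO EC50 (26 pM final) was used to detect activators. Ba/F3 mouse cells bearing human TPO receptor and a luciferase reporter under the Glycoprotein IIb promoter were exposed to compounds for 24 hrs at 37 C.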

[13] = Confirmation and Secondary Assay for Modulators of Hemoglobin Beta Chain Splicing at IVS2 705 locus (AID 930);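 further: HeLa cells stably expressing the EGFP-705 splicing reporter; series mostly up to about 46 µM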
Method in brief: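 Restored EGFP fluorescence after 2-day compound exposure reports splicing correction in IVS2-705 EGFP reporter HeLa cells; positive control was 500 nM splice-blocking PNA oligo. Signal measured as well total peak GFP intensity (488 nm excitation).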

[14] = molecular target: Pyruvate kinase (Leishmania mexicana) (UniProt Q27686); experiment: qHTS Validation Assay for Inhibitors of Leishmania Mexicana Pyruvate Kinase (AID 945); further: potency means the concentration at half of the fitted maximal effect
Sequence of Pyruvate kinase (Leishmania mexicana) (Q27686 2-499 E452W): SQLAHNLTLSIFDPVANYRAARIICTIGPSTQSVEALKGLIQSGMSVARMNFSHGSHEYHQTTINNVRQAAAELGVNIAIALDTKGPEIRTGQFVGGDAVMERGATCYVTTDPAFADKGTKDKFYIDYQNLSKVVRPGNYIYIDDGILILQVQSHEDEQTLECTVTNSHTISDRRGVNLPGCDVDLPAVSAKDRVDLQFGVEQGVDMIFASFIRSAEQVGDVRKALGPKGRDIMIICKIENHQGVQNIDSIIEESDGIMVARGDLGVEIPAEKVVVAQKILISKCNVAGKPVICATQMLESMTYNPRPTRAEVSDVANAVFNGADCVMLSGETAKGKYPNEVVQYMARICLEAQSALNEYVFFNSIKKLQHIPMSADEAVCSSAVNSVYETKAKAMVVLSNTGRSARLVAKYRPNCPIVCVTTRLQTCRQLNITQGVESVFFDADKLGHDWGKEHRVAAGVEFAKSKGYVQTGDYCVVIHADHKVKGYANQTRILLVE
Method in brief: (§1)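 Purified LmPYK (E451W mutant, 0.2 nM) was incubated 1 h at room temperature with 0.5 mM PEP and 0.1 mM ADP in 50 mM imidazole pH 7.2, 50 mM KCl, 7 mM MgCl2; ATP formed was read by PKLight luminescence, normalized to DMSO wells.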

[15] = molecular target: Pyruvate kinase PKM (Homo sapiens) (UniProt P14618); experiment: qHTS Assay for Activators of Human Muscle Pyruvate Kinase (AID 954; active means well fitted curve in the direction sought with a large enough effect, not every such curve was filed as active)
Sequence of Pyruvate kinase PKM (Homo sapiens) (P14618 whole entry, looked up): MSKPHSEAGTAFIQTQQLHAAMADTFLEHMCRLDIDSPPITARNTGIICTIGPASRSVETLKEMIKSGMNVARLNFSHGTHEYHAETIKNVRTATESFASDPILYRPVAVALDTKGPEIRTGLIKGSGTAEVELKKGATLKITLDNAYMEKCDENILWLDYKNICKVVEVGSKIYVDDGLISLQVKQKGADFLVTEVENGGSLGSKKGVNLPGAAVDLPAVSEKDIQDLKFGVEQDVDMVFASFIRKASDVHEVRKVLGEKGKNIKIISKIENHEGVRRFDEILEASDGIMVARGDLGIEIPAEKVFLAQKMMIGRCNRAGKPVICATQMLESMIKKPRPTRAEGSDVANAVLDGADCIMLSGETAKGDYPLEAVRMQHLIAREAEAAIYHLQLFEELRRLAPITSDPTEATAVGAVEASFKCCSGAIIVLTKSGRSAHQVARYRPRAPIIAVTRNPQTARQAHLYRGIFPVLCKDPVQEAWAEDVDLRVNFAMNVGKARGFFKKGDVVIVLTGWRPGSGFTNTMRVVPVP
Method in brief: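 A coupled luminescent readout tracked ATP made from ADP by purified PKM2. Final conditions included 0.1 nM enzyme, PEP and ADP at 0.5 and 0.1 mM, pH 7.2 imidazole buffer with BSA, and a one-hour room-temperature reaction.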

[16] = molecular target: Pyruvate kinase PKM (Homo sapiens) (UniProt P14618); experiment: qHTS Assay for Inhibitors of Human Muscle Pyruvate Kinase (AID 958); conditions: purified human PKM enzyme activity
Method in brief: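 Human PKM2 activity is measured as ATP generation, detected by luciferase-coupled luminescence. The enzyme (0.1 nM) acts on 0.5 mM PEP and 0.1 mM ADP for 1 h at ambient temperature; data are normalized to uninhibited and full-inhibition wells.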

[17] = molecular target: Pyruvate kinase (Leishmania mexicana) (UniProt Q27686); experiment: qHTS Validation Assay for Activators of Leishmania Mexicana Pyruvate Kinase (AID 959)
Method in brief: as §1

[18] = molecular target: Muscarinic acetylcholine receptor M1 (Rattus norvegicus) (UniProt P08482); experiment: qHTS Assay for Antagonists of Acetylcholine Muscarinic M1 Receptor: Kinetic Measurement of Intracellular Calcium Response (AID 943);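 further: Fluo-4 calcium signal as peak divided by basal fluorescence over 4 min; series mostly up to about 35 µM; nearly all actives have a fitted effect of over 75% in size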
Sequence of Muscarinic acetylcholine receptor M1 (Rattus norvegicus) (P08482 whole entry, looked up): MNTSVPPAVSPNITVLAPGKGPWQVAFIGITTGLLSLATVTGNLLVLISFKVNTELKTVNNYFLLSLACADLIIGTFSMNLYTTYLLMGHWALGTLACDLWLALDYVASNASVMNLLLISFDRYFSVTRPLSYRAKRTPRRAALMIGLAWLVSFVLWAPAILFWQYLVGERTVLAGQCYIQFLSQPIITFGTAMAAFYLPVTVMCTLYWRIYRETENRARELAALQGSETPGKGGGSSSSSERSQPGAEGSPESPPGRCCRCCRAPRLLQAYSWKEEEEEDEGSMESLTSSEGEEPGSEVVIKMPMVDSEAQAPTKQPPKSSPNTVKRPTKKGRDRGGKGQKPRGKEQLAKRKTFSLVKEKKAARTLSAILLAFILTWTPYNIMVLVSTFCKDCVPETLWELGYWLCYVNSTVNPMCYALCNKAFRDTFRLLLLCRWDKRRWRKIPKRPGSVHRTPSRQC
Method in brief: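 Quantitative HTS in CHO-M1 (rat receptor) cells: 10 min compound exposure ahead of 100 nM carbachol, Fluo-4 fluorescence followed 4 min, value expressed as peak-to-basal ratio.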

[19] = molecular target: Muscarinic acetylcholine receptor M1 (Rattus norvegicus) (UniProt P08482); experiment: qHTS Assay for Antagonists of Acetylcholine Muscarinic M1 Receptor: Measurement of IP-One Response (AID 944); further: nearly all actives have a fitted effect of over 75% in size
Method in brief: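 Antagonism was measured as loss of carbachol-driven (EC80) IP1 accumulation in CHO cells carrying rat M1, using a homogeneous IP-One TR-FRET kit read at 620 and 665 nm.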

Measured: Potency

Cc1cn([C@H]2C[C@H](N=[N+]=[N-])[C@@H](CO)O2)c(=O)[nH]c1=O
not listed: [12] | [13] | [14] | [15] | [16] | [17] | [18] | [19]
inactive: all other assays above

O=C(Nc1ccc([N+](=O)[O-])cc1Cl)c1cc(Cl)ccc1O
inactive: [13] | [15] | [17]
active: [12] 100 nM | [14] 2510 nM | [16] 3160 nM

CC(C)NCC(O)c1ccc(O)c(O)c1 (stereo not drawn)
not listed: [7] | [12] | [14] | [15] | [16] | [17] | [18] | [19]
inactive: all other assays above

CN(Cc1cnc2nc(N)nc(N)c2n1)c1ccc(C(=O)N[C@@H](CCC(=O)O)C(=O)O)cc1
inactive: [12] | [14] | [15]

CC[N+](CC)(CC)CCOc1cccc(OCC[N+](CC)(CC)CC)c1OCC[N+](CC)(CC)CC
inactive: [12] | [14] | [15]

COc1ccc2c(c1)c(CC(=O)O)c(C)n2C(=O)c1ccc(Cl)cc1
not listed: [1] | [14] | [16] | [17] | [18] | [19]
inactive: all other assays above

COc1ccc(CCN(C)CCCC(C#N)(c2ccc(OC)c(OC)c2)C(C)C)cc1OC (stereo not drawn)
inactive: [2] | [3] | [4] | [5] | [6] | [7]

O=C1N(c2ccccc2)c2ccccc2C1(Cc1ccncc1)Cc1ccncc1
inactive: [18] | [19] | [14] | [15]

CN(C)CCCN1c2ccccc2CCc2ccc(Cl)cc21
inactive: [13] | [14] | [15]

CN1CCN(CCCN2c3ccccc3Sc3ccc(Cl)cc32)CC1
inactive: [13] | [14] | [15]
